Several values for one entry are separate records, joined by “and”; a condition that tells them apart may be missing. Equal values may be shown once. Inconclusive results are not listed. Unmarked numbers belong to inactive results. The call rests on the fitted dose curve; in most records, active means well fitted inhibition curve with a large enough effect; inconclusive means small, poorly fitted or top-dose-only effect; inactive means flat fitted curve, though single readings scatter.
Test: Drug repurposing screens with cells derived from glioblastoma tumor samples (AID 1345199); further: nearly all actives have a fitted effect of over 40% in size
Conditions: GBM patient neurospheres viability, ATP luminescence, 48 h; at 21.2 µM (top of the series); tumour line D
Summary of the method: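 Four patient lines of CD133+ GBM neurospheres were screened at several concentrations; hits were retested in those lines plus three slower-growing GBM lines, using 48-hour treatment and ATP-based viability.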
On the % scale 0 is the no-effect control and ±100 the full control effect.

Compound | activity, negative = cell killing
Cc1cccc(Nc2ccncc2S(=O)(=O)NC(=O)NC(C)C)c1 | -26%
CC(C)(C)NC(=O)[C@H]1CC[C@H]2[C@@H]3CC[C@H]4NC(=O)C=C[C@]4(C)[C@H]3CC[C@]12C | -2.64%
C[C@@H]1C[C@H]2[C@@H]3CCC4=CC(=O)C=C[C@]4(C)[C@@]3(Cl)[C@@H](O)C[C@]2(C)[C@@]1(OC(=O)c1ccco1)C(=O)CCl | -9.21%
COc1cnc(NS(=O)(=O)c2ccc(N)cc2)nc1 | -2.41%
CCOC(=O)c1ccc(OC(=O)CCCCCN=C(N)N)cc1 | -2.23%
Cc1onc(-c2ccccc2Cl)c1C(=O)N[C@@H]1C(=O)N2[C@@H]1SC(C)(C)[C@@H]2C(=O)O | -24.2%
Nc1ccc(S(=O)(=O)Nc2ccccn2)cc1 | 5.31%
NS(=O)(=O)c1cc2c(cc1Cl)NC(C(Cl)Cl)NS2(=O)=O (configuration not stated) | -11.1%
Cn1c(=O)c2c(ncn2CC(O)CO)n(C)c1=O (configuration not stated) | 1.54%
CO[C@@H]1[C@@H](OC(N)=O)[C@@H](O)[C@H](Oc2ccc3c(O)c(NC(=O)c4ccc(O)c(CC=C(C)C)c4)c(=O)oc3c2C)OC1(C)C | -2.99%
CCn1cc(C(=O)O)c(=O)c2cc(F)c(N3CCNCC3)nc21 | -17.3%
COc1ccccc1OCC(O)COC(N)=O (configuration not stated) | -10.3%

Same assay, conditions: GBM patient neurospheres viability, ATP luminescence, 48 h; at 21.3 µM (top of the series); tumour line A

Compound | activity, negative = cell killing
Cc1cccc(Nc2ccncc2S(=O)(=O)NC(=O)NC(C)C)c1 | -11%
CC(C)(C)NC(=O)[C@H]1CC[C@H]2[C@@H]3CC[C@H]4NC(=O)C=C[C@]4(C)[C@H]3CC[C@]12C | -15%
C[C@@H]1C[C@H]2[C@@H]3CCC4=CC(=O)C=C[C@]4(C)[C@@]3(Cl)[C@@H](O)C[C@]2(C)[C@@]1(OC(=O)c1ccco1)C(=O)CCl | -28.2%
COc1cnc(NS(=O)(=O)c2ccc(N)cc2)nc1 | -32%
CCOC(=O)c1ccc(OC(=O)CCCCCN=C(N)N)cc1 | -25.1%
Nc1ccc(S(=O)(=O)Nc2ccccn2)cc1 | -9.41%
NS(=O)(=O)c1cc2c(cc1Cl)NC(C(Cl)Cl)NS2(=O)=O (configuration not stated) | -6.45%
Cn1c(=O)c2c(ncn2CC(O)CO)n(C)c1=O (configuration not stated) | 3.02%
CO[C@@H]1[C@@H](OC(N)=O)[C@@H](O)[C@H](Oc2ccc3c(O)c(NC(=O)c4ccc(O)c(CC=C(C)C)c4)c(=O)oc3c2C)OC1(C)C | -27.7%
CCn1cc(C(=O)O)c(=O)c2cc(F)c(N3CCNCC3)nc21 | -3.28%
COc1ccccc1OCC(O)COC(N)=O (configuration not stated) | -18%

Same assay, conditions: GBM patient neurospheres viability, ATP luminescence, 48 h; at 45.9 µM (top of the series); tumour line B

Compound | activity, negative = cell killing
CC1(C)[C@H](C(=O)O)N2C(=O)C[C@H]2S1(=O)=O | 1.79%
O=C(O)CCn1c2c(c3ccccc31)C[C@H](NS(=O)(=O)c1ccc(F)cc1)CC2 | -3.62%
CCOCC(O)COc1ccc(NC(=O)CC[S+](C)C)cc1 (configuration not stated) | -7.04%
CNS(=O)(=O)CCc1ccc2[nH]cc(C3CCN(C)CC3)c2c1 | -8.38%
Cc1cc(NS(=O)(=O)c2ccc(N)cc2)no1 | 0.277%
O=NN(CCCl)C(=O)NC1CCCCC1 | -2.15%
Cn1nnc2c(C(N)=O)ncn2c1=O | -3.24%
OC(Cn1cncn1)(Cn1cncn1)c1ccc(F)cc1F | -6.67%
CC1=NN(c2ccccc2)C(=O)C1 | -3.42%
C[C@@H]1CN(c2c(F)c(N)c3c(=O)c(C(=O)O)cn(C4CC4)c3c2F)C[C@H](C)N1 | -1.03%
CCN(C)C(=O)Oc1cccc([C@H](C)N(C)C)c1 | -13.1%
Cc1ncc([N+](=O)[O-])n1CCO | -7.77%
CN1CCN(c2c(F)cc3c(=O)c(C(=O)O)cn4c3c2OCN4C)CC1 | 0.422%
CN(CCOc1ccc(CC2SC(=O)NC2=O)cc1)c1ccccn1 (configuration not stated) | -18.3%
Cc1nnc(NS(=O)(=O)c2ccc(N)cc2)s1 | 4.69%
Cc1noc(NS(=O)(=O)c2ccc(N)cc2)c1C | -5.33% and -3.65%
C#CCN[C@@H]1CCc2ccccc21 | -8.4%
CCCN[C@H]1CCc2nc(N)sc2C1 | 3.81%
CC[C@H](NC(C)C)[C@H](O)c1ccc(O)c2[nH]c(=O)ccc12 | -9.21%
O=C(O)c1cc(=O)[nH]c(=O)[nH]1 | -3.6%
NCCCC(O)(P(=O)(O)O)P(=O)(O)O | -8.76%
COc1nc(N)nc2c1ncn2[C@@H]1O[C@H](CO)[C@@H](O)[C@@H]1O | -17.9%

Same assay, conditions: GBM patient neurospheres viability, ATP luminescence, 48 h; at 45.9 µM (top of the series); tumour line D

Compound | activity, negative = cell killing
CC1(C)[C@H](C(=O)O)N2C(=O)C[C@H]2S1(=O)=O | -3.83%
O=C(O)CCn1c2c(c3ccccc31)C[C@H](NS(=O)(=O)c1ccc(F)cc1)CC2 | -7.83%
CCOCC(O)COc1ccc(NC(=O)CC[S+](C)C)cc1 (configuration not stated) | -30.9%
CNS(=O)(=O)CCc1ccc2[nH]cc(C3CCN(C)CC3)c2c1 | 2.37%
Cc1cc(NS(=O)(=O)c2ccc(N)cc2)no1 | -26.8%
O=NN(CCCl)C(=O)NC1CCCCC1 | -13.5%
Cn1nnc2c(C(N)=O)ncn2c1=O | -16.1%
OC(Cn1cncn1)(Cn1cncn1)c1ccc(F)cc1F | -19.6%
CC1=NN(c2ccccc2)C(=O)C1 | -8.39%
C[C@@H]1CN(c2c(F)c(N)c3c(=O)c(C(=O)O)cn(C4CC4)c3c2F)C[C@H](C)N1 | -17%
CCN(C)C(=O)Oc1cccc([C@H](C)N(C)C)c1 | -25.1%
Cc1ncc([N+](=O)[O-])n1CCO | 10.9%
CN1CCN(c2c(F)cc3c(=O)c(C(=O)O)cn4c3c2OCN4C)CC1 | -17.1%
CN(CCOc1ccc(CC2SC(=O)NC2=O)cc1)c1ccccn1 (configuration not stated) | -26.6%
Cc1nnc(NS(=O)(=O)c2ccc(N)cc2)s1 | 17.1%
Cc1noc(NS(=O)(=O)c2ccc(N)cc2)c1C | -24.3% and -9.55%
C#CCN[C@@H]1CCc2ccccc21 | -8%
CCCN[C@H]1CCc2nc(N)sc2C1 | 9.12%
CC[C@H](NC(C)C)[C@H](O)c1ccc(O)c2[nH]c(=O)ccc12 | -7.02%
O=C(O)c1cc(=O)[nH]c(=O)[nH]1 | 11.2%
NCCCC(O)(P(=O)(O)O)P(=O)(O)O | 1.9%
COc1nc(N)nc2c1ncn2[C@@H]1O[C@H](CO)[C@@H](O)[C@@H]1O | 6.59%

From PubChem BioAssay (NCATS)
